Sampled rows, rich in hits. Any-hit rate of the full collection: about 4.9%.
PP1 counter: blocks human PP1-alpha phosphatase, a PP5 counter-screen | AID 2235 | purified PP1alpha, OMFP fluorescence | P62136 | 320,000 compounds, 0.9% hits | inhibition, % at 6.7 µM;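 active means inhibition above the mean inhibition of all tested compounds plus 3 SD, computed separately for each screening campaign, cut at about 15% in these data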
Target sequence (P62136 whole entry, looked up): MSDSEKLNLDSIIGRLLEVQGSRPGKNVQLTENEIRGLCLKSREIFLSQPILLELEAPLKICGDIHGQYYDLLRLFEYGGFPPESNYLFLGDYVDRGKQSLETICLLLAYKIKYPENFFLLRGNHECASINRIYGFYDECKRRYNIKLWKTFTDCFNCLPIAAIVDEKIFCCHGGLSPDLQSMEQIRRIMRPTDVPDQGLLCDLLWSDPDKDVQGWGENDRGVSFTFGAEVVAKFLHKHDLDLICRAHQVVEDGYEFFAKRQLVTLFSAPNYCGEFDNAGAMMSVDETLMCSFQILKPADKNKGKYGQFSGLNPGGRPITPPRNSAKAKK
CSC inhib: cancer stem cell inhibition; 300,000 compounds, 1.1% hits; inhibition, % at 7.5 µM; cancer stem cell-like cells viability, luminescence; AID 2717; in the data active means inhibition above about 75%; inconclusive means no clear call, values can overlap the other calls; tested in HMLE shEcad cells
Beta apoptosis: beta cell apoptosis inhibition; protection from apoptosis, % (concentration not given with the values); INS-1E cytokine-induced death, ATP luminescence, 48 h; percent of positive-control rescue, neutral wells zero; 300,000 compounds, 0.8% hits;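 active means Every replicate reaches about 75%, or at least half do and their mean reaches it too, limit read from the data; inconclusive means At least half of replicates reach the limit but their mean does not; inactive means Under half of replicates reach the limit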;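 further: 0% = cytokine-treated negative control wells and 100% = positive control rescue; higher means more ATP so stronger rescue from cytokine killing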
PP5 inh: inhibitors of human protein phosphatase 5 (PP5). P53041. purified PP5c, OMFP substrate fluorescence. inhibition, % at 6.7 µM. 320,000 compounds, 0.18% hits;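 active means inhibition above the campaign's mean inhibition across all tested compounds plus 3 SD, cut at about 9.5% in these data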;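 further: 0% = DMSO only and 100% = 100 µM cantharidin control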
Calb FLC: affects C. albicans growth with fluconazole; C. albicans CaCi-2 (fluconazole-resistant clinical isolate) + fluconazole, Alamar Blue growth, 48 h; growth inhibition, % (test concentration not listed); 300,000 compounds, 0.57% hits;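 active means growth inhibition above about 58% in most replicates, limit read from the data, passing the limit was not always enough; inconclusive means exactly half the replicates above a set limit; inactive means most replicates below a set limit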;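 further: all wells also contain fluconazole at 8 µg/ml as a sub-toxic cotreatment; 0% = median of DMSO wells and 100% = median of geldanamycin control wells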
Mdm2 MdmX PPI: inhibitors of human Mdm2/MdmX interaction; O15151+Q00987; SaOS-2 split-luciferase Mdm2/MdmX complementation, luminescence; inhibition, % at 8 µM; 330,000 compounds, 3% hits; AID 485346;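 active means inhibition of at least 50% at 8 µM in the primary screen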
Mdm2-MdmX conf: confirmation of human Mdm2/MdmX interaction inhibitors | AID 489028 | 10,000 compounds, 55% hits | shares compounds with Mdm2 MdmX PPI | inhibition, % at 8 µM | Mdm2-MdmX binding, luminescent assay; in the data active means inhibition above about 40%
FLuc counter: full-length luciferase inhibition in Mdm2/MdmX counter-screen; shares compounds with Mdm2 MdmX PPI; SaOS-2 full-length luciferase counterscreen, luminescence; inhibition, % at 8 µM; 6,200 compounds, 77% hits;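 active means mean inhibition at 8 µM reaching about 37%, which flags the compound as non-specific, limit read from the data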;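 further: p53-null SaOS-2 cells with luciferase driven by a doxycycline-inducible promoter; compound on cells about two nights before reading with doxycycline added after day one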
* hit, by the source's call; ? = inconclusive; . = not tested or not shown.

SMILES	PP1 counter	CSC inhib	Beta apoptosis	PP5 inh	Calb FLC	Mdm2 MdmX PPI	Mdm2-MdmX conf	FLuc counter
Cc1ccc(/C=N/NC(=O)C2COc3ccccc3O2)s1 (stereo not drawn)	1.6	20.9	-1.4	3.0	-19.2	53.0*	76.5*	57.3*
O=C1c2ccc([N+](=O)[O-])cc2C(=O)N1c1ccc(Cl)cn1	-0.7	-13.0	-4.9	-3.9	-3.0	-27.3	.	.
N/C(=N\c1nc2ccccc2o1)NC(=O)c1cccc(Br)c1	-3.5	1.2	10.2	-0.1	-6.6	59.5*	12.8	.
CCOC(=O)c1c(NC(=S)NCCc2ccccc2)sc2c1CC(C(C)C)OC2 (stereo not drawn)	-0.8	45.7	.	-0.6	10.0	51.2*	3.1	.
Cc1ccc(/C=N/Nc2cc(C)nc(N3CCOCC3)n2)cc1	-4.0	-1.9	-0.4	4.9	5.3	16.6	.	.
CC12CCC(=O)N1C(C(=O)Nc1ccccc1N1CCOCC1)CS2 (stereo not drawn)	-1.1	-6.3	.	3.0	-4.7	21.6	.	.
OCCN1CCN(CC(O)COc2ccc(C34CC5CC(CC(C5)C3)C4)cc2)CC1 (stereo not drawn)	-4.4	112.5*	47.4	1.6	24.6	94.7*	72.7*	21.7
Cc1csc(C(=O)NN)c1N(C)C	-6.0	-3.7	8.8	1.4	-2.5	4.1	.	.
COc1ccc(/C=C2\CCC/C(=C\C=N\N(C)C)C2=O)cc1	-0.4	85.6*	-10.2	-0.8	32.5	94.6*	50.6*	29.2
Cc1nc(NC(=O)/C=C/c2ccccc2)n[nH]1	-0.1	45.1	-37.1	0.1	-1.7	56.5*	40.0*	32.9
COc1ccc(NC(=O)Nc2ccccc2OC)cc1	-2.6	-19.6	6.8	0.2	-19.9	-26.8	.	.
Cc1ccc(/C=C(\C#N)C(=O)NC(C)c2ccccc2)o1 (stereo not drawn)	1.6	-13.9	-8.1	0.2	-3.4	7.1	.	.
O=C(CCC(=O)c1cccs1)OCC(=O)c1ccccc1F	.	.	.	.	.	-21.1	.	.
COc1ccc(/C=C/C2=CCN(Cc3ccc(OC)cc3)CC2)cc1	7.0	4.4	62.7	2.5	-25.0	13.8	.	.
COc1ccc2cc(CO)n(C)c2c1	-2.2	-7.8	-0.6	-0.7	.	-10.4	.	.
COc1cc(C(=O)NCc2cccc(Cl)c2)ccc1OCC(=O)N1CCOCC1	-3.3	-11.3	.	2.1	-1.6	1.3	.	.
O=C(CN1C(=O)NC2(CCCCCC2)C1=O)c1ccc(Cl)cc1	-0.2	-15.7	4.3	3.9	.	-40.0	.	.
Oc1c(N=NC(=S)Nc2ccccc2F)c2ccccc2n1Cc1ccccc1F	0.2	.	45.9	2.5	10.1	64.0*	48.1*	46.3*
COc1ccc(-c2csc(NC(=O)CCn3cnc4ccccc4c3=O)n2)cc1OC	-2.7	-3.4	18.5	-0.6	0.9	57.7*	2.5	.
O=C(C1CC1)N1N=C(c2ccncc2)CC1(O)C(F)(F)F (stereo not drawn)	-2.6	-6.4	-5.6	-1.8	-9.1	26.9	.	.
O=C(N/N=C1\CC(c2ccccc2)Oc2ccccc21)c1cccnc1 (stereo not drawn)	0.1	-0.4	24.2	3.5	1.3	52.5*	30.6	.
Cc1ccc(C(=O)c2nc(C(=O)NCCO)nc3ccccc23)cc1	-2.0	5.4	-17.8	0.1	.	-4.2	.	.
O=C1CC(c2cc(Br)ccc2F)c2cc3c(cc2N1)CCC3 (stereo not drawn)	-7.2	82.4*	40.2	-1.9	0.7	65.9*	55.8*	95.0*
O=C1NC(=Nc2cccnc2)S/C1=C/c1ccc(F)cc1	-2.2	55.5	-0.7	-1.4	4.7	51.5*	19.5	.
Oc1cc(-c2cccnc2)cc2cccnc12	4.6	45.7	11.2	1.3	.	76.3*	49.6*	14.2
SMILES	PP1 counter	CSC inhib	Beta apoptosis	PP5 inh	Calb FLC	Mdm2 MdmX PPI	Mdm2-MdmX conf	FLuc counter
NC(=O)c1nsc(C(=O)N(c2ccccc2F)C(C(=O)NCc2ccccc2)c2ccc(O)cc2)c1N (stereo not drawn)	4.9	17.9	7.1	2.2	1.3	52.2*	65.8*	77.4*
Cc1cc(=O)[nH]c(N=N/C(=N/Nc2ccc(O)cc2)c2ccccc2)n1	0.9	-10.6	11.0	4.6	-8.4	-1.1	.	.
N#CC(c1nc2ccccc2nc1OCCO)S(=O)(=O)c1ccccc1 (stereo not drawn)	0.6	5.0	1.7	1.4	0.3	0.2	.	.
COc1ccc(CCNC(=O)C(=O)NCC2CCCN2S(=O)(=O)c2ccccc2)cc1 (stereo not drawn)	-3.9	.	5.2	1.1	-7.6	24.2	.	.
COc1ccccc1-c1oc2ccccc2c1C#CC1(N)CCCCC1	13.1	130.2*	6.9	1.7	.	73.5*	33.9	.
CN(Cc1ccc(-n2cccn2)cc1)Cc1nc(-c2cnccn2)no1	7.0	-0.8	0.7	2.0	?	5.9	.	.
CCCCn1c(N)c(N(CCOC)C(=O)COC(=O)C(C)Oc2ccc(Cl)cc2)c(=O)[nH]c1=O (stereo not drawn)	-4.2	-14.1	1.2	0.9	-5.3	-19.6	.	.
COc1cc(C#Cc2c(-c3cncn3C)n(C)c3ccc(-c4ccc(OC)c(OC)c4)cc23)cc(OC)c1	-0.1	49.4	12.9	4.2	.	52.0*	22.6	.
Cc1oc2c(O)c(O)ccc2c(=O)c1-c1cnn(-c2ccccc2)c1	3.2	54.6	-2.1	-0.6	-5.0	10.9	.	.
CC(/C=C/C=C/c1ccccc1)=N/NC(=O)CNc1ccc(C)cc1	0.7	-7.5	6.8	1.1	3.3	-4.5	.	.
C[C@H](NS(=O)(=O)OCC(Cl)(Cl)Cl)C1CC1c1ccccc1 (stereo partly drawn)	5.5	39.5	0.1	2.5	-8.7	-15.0	.	.
Cn1ccnc1CC(O)(c1ccccc1)c1ccccc1	-1.3	-8.3	-1.0	1.0	-4.4	-1.8	.	.
NS(=O)(=O)c1ccc(NNC(=O)c2ccccc2C(=O)O)cc1	-0.5	-8.0	-3.1	1.5	-15.9	-21.7	.	.
Cc1sc2ncnc(N3CCC(C(=O)Nc4ccccc4C(C)(C)C)CC3)c2c1C	0.9	-4.6	2.7	-1.8	-1.8	50.7*	59.5*	27.8
CCCN(CC(=O)Nc1cc(Cl)cc(Cl)c1)CC(=O)Nc1ccc(F)c(F)c1F	4.6	.	-8.5	4.8	0.7	52.1*	14.7	.
COC(=O)C1=C(C)N(Cc2ccccc2)C(=NCC(C)C)N[C@H]1c1cccc(C(F)(F)F)c1	.	31.0	28.8	.	.	99.2*	51.4*	26.2
CCn1cc(C(=O)NC(C)C)c(=O)c2cc(F)c(N3CCN(C(=O)c4ccco4)CC3)cc21	1.2	1.9	12.0	2.5	-18.9	12.5	.	.
